OPRK1 antag MB: blocks the human kappa opioid receptor, Maybridge compounds. P41145. OPRK1 cells, antagonist mode, fluorescence readout. inhibition, % at 9 µM. 16,000 tested, 0.4% active; in the data active = inhibition above about 50%
TLR4 MyD88 blk: TLR4-MyD88 interaction inhibition; O00206; Cell-based TLR4-MyD88 binding inhibition assay; inhibition, % at 10 µM; 16,000 tested, 0.06% active; AID 811; in the data active = inhibition above about 45%
Target sequence (O00206 whole entry, looked up): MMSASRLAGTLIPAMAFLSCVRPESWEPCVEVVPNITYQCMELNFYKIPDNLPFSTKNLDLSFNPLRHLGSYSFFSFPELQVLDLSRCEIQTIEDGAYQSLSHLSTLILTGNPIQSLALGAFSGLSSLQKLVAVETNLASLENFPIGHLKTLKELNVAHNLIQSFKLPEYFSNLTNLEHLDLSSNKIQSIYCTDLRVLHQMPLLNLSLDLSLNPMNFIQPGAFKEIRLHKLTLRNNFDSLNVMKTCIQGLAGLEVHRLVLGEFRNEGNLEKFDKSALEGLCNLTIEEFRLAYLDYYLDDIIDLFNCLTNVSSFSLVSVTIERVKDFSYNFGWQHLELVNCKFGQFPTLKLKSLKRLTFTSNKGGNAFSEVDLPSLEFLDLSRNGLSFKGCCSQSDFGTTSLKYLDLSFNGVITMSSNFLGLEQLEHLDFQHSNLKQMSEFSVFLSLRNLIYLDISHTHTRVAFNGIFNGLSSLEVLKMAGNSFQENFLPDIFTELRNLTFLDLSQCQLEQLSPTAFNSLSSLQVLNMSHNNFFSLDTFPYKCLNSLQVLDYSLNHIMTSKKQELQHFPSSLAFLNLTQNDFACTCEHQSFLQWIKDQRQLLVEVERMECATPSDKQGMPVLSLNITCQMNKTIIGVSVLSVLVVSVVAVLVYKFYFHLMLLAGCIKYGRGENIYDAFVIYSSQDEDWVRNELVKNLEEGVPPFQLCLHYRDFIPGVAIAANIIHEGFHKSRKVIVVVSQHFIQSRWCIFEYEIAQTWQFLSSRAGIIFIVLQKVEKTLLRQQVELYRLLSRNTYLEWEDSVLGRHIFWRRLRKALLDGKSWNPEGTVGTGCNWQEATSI
Nox1 inhibitor: human Nox1 inhibition. Q9Y5S8. 16,000 tested, 0.81% active. AID 1792. inhibition, % at 6.7 µM. HT29 cells, luminol chemiluminescence ROS
Luminol counter: quenches luminol chemiluminescence in Nox1 counter-screen. HRP/luminol/H2O2 chemiluminescence counterscreen. inhibition, % at 6.7 µM. 16,000 tested, 0.4% active; note: reference of the scale not given here
PME-1 Maybridge: inhibitors of human PME-1 in Maybridge library. recombinant PME-1, FP-Rh probe fluorescence polarization. 16,000 tested, 0.5% active. Q9Y570. AID 2291. inhibition, % at 9 µM; in the data active = inhibition above about 30%
An asterisk follows results filed as active. In the library only some 2.1% were active in any assay of this set; here they are far more common. Cut-off read from the data, not from the text of the source, unless noted: active = inhibition above about 75%; inactive = the rest.

SMILES | OPRK1 antag MB | TLR4 MyD88 blk | Nox1 inhibitor | Luminol counter | PME-1 Maybridge
CCOC(=O)C1CCN(c2ccccc2CN2CCCc3cc(C)ccc32)CC1 | 9 | -8 | 20 | -3 | 3
COc1ccc(C(=O)NNc2c([N+](=O)[O-])cc(C(F)(F)F)cc2[N+](=O)[O-])cc1 | 16 | -7 | 89* | 4 | 5
COc1ccccc1N1CCN(C(=O)C(C)N2CCCc3cc(C)ccc32)CC1 (stereo not drawn) | 38 | -21 | 11 | -11 | 71*
COc1ccc(Oc2ccc(/C(N)=N/OC(=O)C(C)(C)C)cc2[N+](=O)[O-])cc1 | 1 | -2 | -6 | -1 | 0
O=C(CN1C(=O)c2ccccc2C1=O)NCc1ccc(N2CCOCC2)cc1 | -15 | 3 | -17 | 2 | 4
Cc1ccc2c(c1)CCCN2C(=O)CC(=O)N1CCCc2cc(C)ccc21 | 5 | 0 | -6 | 77* | 8
Cc1cc(Cl)cc2c1C(=O)/C(=C\c1ccccc1O)S2 | 17 | -3 | 31 | -1 | 1
CC(NC(=S)N/N=C/c1cc(Cl)cc(Cl)c1O)c1ccccc1 (stereo not drawn) | -12 | -51 | -38 | -1 | 16
S=C(NNc1nccc(-c2cccnc2)n1)Nc1ccccc1 | 10 | -4 | 86* | 2 | 3
CC1(C)c2cc(O)ccc2OC1N1CCOCC1 (stereo not drawn) | 13 | 6 | 85* | 96* | 5
N#Cc1c(S/C=C(\O)c2cc3ccccc3o2)nc2c(c1C(F)(F)F)CCCC2 | 77* | 6 | 14 | -4 | -2
COC(=O)C1=C(C)Nc2[nH]ncc2C1c1ccccc1 (stereo not drawn) | 4 | 9 | -18 | 4 | 43*
O=[N+]([O-])c1cc(C(F)(F)F)ccc1Oc1ccc(-c2nnco2)cc1 | -9 | -3 | 77* | -1 | 17
CCN(CC)c1ccc(/C=C/c2ccc([N+](=O)[O-])cc2C#N)cc1 | 69* | 7 | -3 | -12 | -2
Nc1c(C(=O)N/N=C/c2ccc3c(c2)OCO3)sc2nnc(-c3ccccc3)c(-c3ccccc3)c12 | 80* | 7 | 0 | 10 | 25
S=c1[nH]nc(-c2ccc(Cl)cc2)n1-c1ccccc1 | -2 | 6 | -4 | 4 | -1
Cc1cc(-n2[nH]nnc2=S)ccc1F | 7 | 10 | -9 | 33 | 1
CCOC(=O)C(NS(=O)(=O)c1ccc(OC(F)(F)F)cc1)C(C)C (stereo not drawn) | -19 | 3 | -4 | 0 | 5
O=C(c1ccc(Cl)cc1)N1CCN(CCN=Cc2ccccc2)CC1 | -24 | -11 | 5 | -5 | 4
O=C(CSc1ccccc1[N+](=O)[O-])NNC(=S)Nc1cccc(C(F)(F)F)c1 | -15 | 6 | -50 | 3 | 13
Cc1onc(-c2ccccc2)c1C(=O)NNC(=O)c1ccc(-n2c(C)ccc2C)cc1 | -24 | -7 | 12 | -4 | -6
COC(=O)c1sccc1NNC(=O)CC#N | 13 | 8 | 87* | 15 | 3
Cc1cc(Br)c(NC(=S)NNc2ccccc2)c(Br)c1 | 13 | -1 | 100* | 7 | 11
COC(=O)c1scc(C)c1NC(=O)/C(C#N)=C/c1ccc(C#N)cc1 | -1 | -18 | -32 | 3 | -13
Cc1onc(-c2c(F)cccc2Cl)c1OCN1CCN(c2ncccn2)CC1 | 14 | 7 | 4 | -5 | -3
SMILES | OPRK1 antag MB | TLR4 MyD88 blk | Nox1 inhibitor | Luminol counter | PME-1 Maybridge
S=c1[nH]nc(-c2cccc3ccccc23)n1-c1cccnc1 | 2 | 18 | 24 | 89* | -1
Brc1ccc(-c2csc(Nc3ccncc3)n2)cc1 | 68* | 24 | -23 | -1 | -1
Nc1nc(NCc2ccco2)n[nH]1 | -7 | 3 | 94* | 90* | 6
Cc1cc(Oc2ncccc2[N+](=O)[O-])c2cc(F)ccc2n1 | -1 | 9 | -13 | 3 | -2
COc1ccc([N+](=O)[O-])c(S(=O)(=O)c2ccc(Cl)cc2)n1 | 82* | -8 | -96 | 6 | 3
CC(=O)c1cc([N+](=O)[O-])c(SCc2ccc(Cl)cc2)s1 | 0 | -14 | 6 | -5 | 32*
COc1ccccc1N1CCN(S(=O)(=O)c2ccc(C(F)(F)F)cc2)CC1 | -3 | 14 | -66 | 3 | 1
COc1ccccc1N1CCN(C(=O)Nc2ccc(C)cc2)CC1 | -17 | -3 | -7 | -10 | 0
Cn1nc(-c2ccccc2)cc1NC(=O)Nc1cccs1 | 8 | -2 | -38 | 26 | 32*
CSc1nc(C=Nc2ccc(Cl)cc2Cl)ccc1C#N | 7 | 6 | 16 | -5 | 9
Cc1onc(-c2ccccc2)c1CNS(=O)(=O)c1cnn(-c2ccccc2)c1C | 106* | 4 | -64 | 1 | -6
CCOC(=O)CNC(=O)c1nnc2cc(C)nn2c1C | -2 | 6 | -14 | 0 | 0
CNC(=O)NC(=O)CSc1nnc(-c2cccs2)n1-c1ccc(Cl)cc1 | 8 | 2 | -6 | -2 | 3
COC(=O)c1sccc1-c1ccc(CN2CCCc3cc(OC)ccc32)o1 | -12 | -12 | 94* | -30 | 10
N#C/C(=C\c1ccc(O)cc1)c1ccc([N+](=O)[O-])cc1 | 9 | -2 | 0 | 101* | 4
O=C(CO/N=C/c1ccc(Cl)cc1Cl)NNC(=S)Nc1cc(Cl)ccc1Cl | 9 | 0 | 11 | 18 | 8
CC(CCC(C)OC(=O)c1ccccc1C(=O)O)OC(=O)c1ccccc1C(=O)O (stereo not drawn) | 60* | 2 | 22 | -2 | 10
Cc1ccc2nc(-c3ccc(N=Cc4c(O)ccc5ccccc45)cc3)sc2c1 | -19 | -21 | 21 | -17 | 12
O=C(Nc1ccccc1)Oc1cccc(F)c1OC(=O)Nc1ccccc1 | 0 | 4 | -38 | 3 | -2
COc1cc2ncnc(NNS(=O)(=O)c3cc(C)c(Cl)cc3C)c2cc1OC | -4 | -5 | 101* | 9 | 32*
ON/C=N/c1nnc(Cc2ccc(F)cc2)s1 | 10 | -4 | -23 | 1 | 0
CC(=O)Nc1cc([N+](=O)[O-])ccc1-n1cc(C)c(C(F)(F)F)n1 | 0 | 50* | -33 | 3 | -1
COC(=O)CC(CC(=O)OC)(c1cc(C)c(O)c(C)c1)c1cc(C)c(O)c(C)c1 | 0 | 6 | 21 | 77* | 7
O=C(NNc1cccc(Cl)c1)c1cccnc1Oc1ccccc1 | -21 | -3 | 41 | 100* | 0
O=C(O)/C(=N/Nc1ccccc1O)c1ccccc1 | 8 | -12 | 83* | -3 | 0
SMILES | OPRK1 antag MB | TLR4 MyD88 blk | Nox1 inhibitor | Luminol counter | PME-1 Maybridge
COc1ccc(Nc2nc(NC(=O)Nc3ccc(Cl)cc3)n[nH]2)cc1 | 2 | 8 | 96* | 21 | 0
ON/C=N/c1nnc(C(F)(F)F)s1 | 19 | 2 | 80* | -4 | 2
COc1ccc(C(=O)N/N=C(/C(=O)O)c2ccccc2)cc1 | 9 | 5 | -7 | 1 | -1
Cn1ncc2c(NNC(=O)c3cc(Cl)cc(Cl)c3)ncnc21 | -9 | -15 | 29 | 0 | -1
CCC(=O)N1c2cc(Cl)ccc2-n2c(nn(C(=O)CC)c2=O)N1C(=O)CC | -2 | -2 | 88* | 2 | 1
COc1cc2ncnc(Nc3cccc(Cl)c3)c2cc1OC | 37 | -9 | 14 | -3 | -16
COc1ccccc1NNC(=O)c1cc(C(C)(C)C)nn1Cc1ccccc1 | 21 | -4 | 91* | 0 | 7
NC(=O)c1ccccc1OCCCN1CCN(c2ccccc2)CC1 | -18 | 2 | -51 | 1 | 5
Cc1cc2c(N)cccc2nn1 | -1 | 1 | 45 | 6 | 106*

Source: PubChem BioAssay
